In PubChem BioAssay (Tox21):
Inconclusive results are not listed. Entries that show only a call come without a potency. Activity calls are given as the source filed them. The call rests on the fitted dose curve; in most records, active means well fitted cell-killing curve with a large enough effect in the repeat runs; inconclusive means weak or mixed curves, or effect the other way; inactive means flat fitted curve, though single readings scatter.

What was measured:
[1] = cAMP Responsive Elements (CRE) small molecule antagonists, cell-based qHTS assay: qHTS cell viability counter screen (AID 2060913); details: CRE-bla HEK293T viability, CellTiter-Glo luminescence, 5 h; series mostly up to 92.4 µM; further: nearly all actives have a fitted effect of over 40% in size
How it was run: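 Viability of NKH477-stimulated (0.25 uM final) CRE-bla HEK293T cells is measured by CellTiter-Glo luminescence following 3 hrs compound exposure at 37 C.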

[2] = cAMP Responsive Elements (CRE) small molecule agonists, cell-based qHTS assay: qHTS cell viability counter screen (AID 2060914); details: CRE-bla HEK293T viability, CellTiter-Glo luminescence, 5 h; series mostly up to 92.4 µM;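 further: viability read after 3 h of compound exposure; nearly all actives have a fitted effect of over 50% in size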
How it was run: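 CRE-bla HEK293T cells in 10% dialyzed FBS medium were exposed to compounds for 3 h at 37C after 18 h plating. CellTiter-Glo was then added in the same wells, and luminescence was read after 30 min at room temperature.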
Potency means the concentration at half of the fitted maximal effect.

Row | SMILES | Potency [1] | Potency [2]
1 | CCN(CC)C(=S)[S-].CCN(CC)C(=S)[S-].[Zn+2] | 6.8 µM (active) | 19.2 µM (active)
2 | CN(C)CCc1ccc(O)cc1 | inactive | inactive
3 | CN1C(=O)CCS(=O)(=O)C1c1ccc(Cl)cc1 (stereo not given) | inactive | inactive
4 | CCCC(C)(COC(N)=O)COC(N)=O | inactive | inactive
5 | C[N+](=O)[O-] | inactive | inactive
6 | CNC(=O)Oc1cccc(C(C)C)c1 | inactive | inactive
7 | CCCCCl | inactive | inactive
8 | CCNc1nc(NCC)nc(SC)n1 | inactive | inactive
9 | Clc1cccc(C(Cl)(Cl)Cl)n1 | inactive | inactive
10 | Clc1cccc(SC2CCNCC2)n1 | inactive | inactive
11 | CC(Cl)(Cl)C(=O)O | inactive | inactive
12 | Cc1cccc(C)c1NC(=O)CN1CCCC1=O | inactive | inactive
13 | COc1cccc(C=O)c1 | inactive | inactive
14 | CCOP(=O)(OCC)OP(=O)(OCC)OCC | inactive | inactive
15 | COc1nc(NC(C)C)nc(NC(C)C)n1 | inactive | inactive
